Bioassay records: PubChem BioAssay, Broad Institute
aSyn 5UTR act: Activators via SNCA 5'UTR binding, MLPCN; alpha-synuclein 5'UTR reporter, activators screen; activity score, % (tested at 7.5 µM), hits read low; 7.1% of 300,000 active; in the data active = activity score below about -60%
Active calls of the source: *; + = active, no number. These entries were drawn from the full list.

SMILES	aSyn 5UTR act
COc1ccc(C(=O)/C=C/Nc2cccc(C)n2)cc1OC	-194.9*
Cn1ccnc1SCC(=O)Nc1ccc2c(c1)OCO2	-107.2*
O=C(NCC1CCOCC1)c1ccc2nc(Cc3cccc(Cl)c3)oc2c1	-79.4*
N/C(=N\OC(=O)c1ccc(Br)cc1)c1ccccc1	-189.9*
COc1cc(C)ccc1OCCCOc1ccccc1Br	-149.0*
Cn1cccc1C(=O)C(=O)Nc1cccc(Cl)c1Cl	-147.6*
COc1ccc(Cl)cc1NC(=O)c1cnc2n(c1=O)CCS2	-78.4*
CCN(CC)c1ccc(O)c(C=Nc2ccc(C)c(C)c2)c1	-76.5*
Cc1cc(NC(=S)Nc2ccc(C)c(Cl)c2)n[nH]1	-110.2*
CC(=O)Oc1ccc2cc(-c3nc4ccccc4n3C)c(=O)oc2c1	-225.7*
NC(=O)N=Nc1c2[nH]c3ccccc3nc-2c2ccccc12	+
O=C1N=C(N2CCCCC2)S/C1=C\c1ccccc1F	-143.0*
Cc1ccc(/C=C/C(=O)c2cc(Br)ccc2OC(=O)c2ccco2)cc1	-94.2*
Cn1nc(C(=O)Nc2nc3ccccc3[nH]2)ccc1=O	-94.2*
O=C(NC(=S)Nc1ccccn1)c1ccco1	-172.9*
COc1ccc(N2CCN(C(=O)CSc3ncccc3-c3nc4ccccc4[nH]3)CC2)cc1	-114.1*
COc1ccc(C(=O)Nc2nc3c(s2)Cc2cc(OC)ccc2-3)cc1	-108.7*
CCCOc1ccc(/C=N/Nc2ccccc2[N+](=O)[O-])c(O)c1	62.0
O=C(Nc1cccnc1)c1ccc(Oc2ccccc2)cc1	-69.6*
COc1ccc(-n2c(C)cc(C(=O)CSc3ccc(NC(C)=O)cc3)c2C)cc1	-89.1*
CC(=O)Nc1cccc(-c2cc(C)c3cc4c(cc3n2)OCO4)c1	-89.1*
CN1CCN(c2ccc(-c3ccc4ccccc4n3)cc2)CC1	111.6
CC(=O)Nc1nnc(-c2ccc3c(c2)CCCC3)o1	-66.7*
CCCCC(=O)Nc1ccc(C(=O)Nc2ccc(OC)cc2[N+](=O)[O-])cc1	60.6
CCOC(=O)c1c(C)[nH]c(C(=O)N/N=C/c2cccc(OC)c2)c1C	-104.3*
SMILES	aSyn 5UTR act
Cc1cc(C(=O)COC(=O)c2ccc(Cl)c(S(N)(=O)=O)c2)c(C)n1C1CC1	-142.8*
O=C(Cc1cccc2ccccc12)Nc1ccc(-c2cc3ccccc3oc2=O)cc1	65.1
CC(C)CC(NC(=O)CNC(=O)C1O[C@@H]2OC(C)(C)O[C@@H]2[C@H]2OC(C)(C)O[C@@H]12)C(=O)O (stereo not given in full)	-84.4*
Cc1cc(C)c(S(=O)(=O)Nc2ccc(N(C)C)cc2)c(C)c1-n1cnnn1	-79.2*
CCOc1ccc(OCc2ccc(C(=O)NC(C)(C)C)o2)cc1	-70.3*
COc1cccc(-c2cn3nc(C)c(C)nc3n2)c1	-69.9*
COc1ccc(-c2cc3cc(OC)c(OC)cc3cn2)cc1OC	-140.2*
O=c1sc(N2CCN(c3ccccc3F)CC2)nc2ccsc12	-192.0*
CCOc1ccc(-c2ccc(SCC(=O)N3CCN(c4ccccc4)CC3)nn2)cc1	-69.3*
COc1cccc(-c2cc(C(=O)N3CCc4ccccc4C3)[nH]n2)c1	-68.0*
CCC(SC1=Nc2ccccc2C2=NC(CC(C)C)C(=O)N12)C(=O)Nc1ccc2c(c1)OCO2 (stereo not given)	-64.0*
CC(O)CNC(=O)C1CCN(Cc2ccc(OCc3ccccc3)cc2)CC1 (stereo not given)	-126.2*
CCN(CC)C(=O)C(C)N(C#N)c1nc(Cl)nc(N(C)C)n1 (stereo not given)	-121.8*
O=C(Nc1ccc(C(=O)N2CCCCC2)cc1)Nc1cccc(Cl)c1	-81.6*
COC(=O)c1cn[nH]c1NC(=S)Nc1ccc(C)cc1Cl	-126.7*
O=C(NCCC1CCCC1)c1cccs1	-69.2*
CC(=O)c1ccc(Nc2ccc(-c3ccccc3F)nn2)cc1	-171.8*
O=Cc1cc(-c2ccccc2)[nH]c1-c1ccccc1	-64.3*
Clc1cc(Cl)c(OCc2nc(-c3ccccn3)no2)cc1Cl	-84.7*
COc1ccccc1-c1cnn2c(NC3CCCC3)cc(C)nc12	-181.9*
COc1ccc2cc[nH]c2c1	70.8
O=C(COc1ccc2c(c1)OCO2)Nc1ccc(Cl)cn1	-141.6*
Cc1ccc(NC(=O)c2cc3ccccc3oc2=O)cc1S(=O)(=O)N(C)C	72.9
CCN(CC)c1ccc(-c2nn3c(-c4ccccc4OC)nnc3s2)cc1	82.5
c1cncc(C2Nc3ccccc3-c3nc4ccccc4n32)c1 (stereo not given)	-92.4*
SMILES	aSyn 5UTR act
COc1cc(/C=N/NC(=O)c2cccnc2)ccc1OCC(=O)Nc1ccccc1Cl	-73.0*
CN(C)C(=O)N1CCN(c2nc(-c3ccccc3)cs2)CC1	-191.6*
O=C(c1cnn(-c2nc3ccccc3s2)c1)c1ccccc1O	-117.3*
Cc1ccc(NC(=O)c2cc(-c3cccc(O)c3)on2)cc1C	-114.8*
COC(=O)c1ccc(COC(=O)c2nn(C)c(=O)c3ccccc23)cc1	-64.3*
CSc1nc2ccc3nc(NC(=O)c4ccccc4)sc3c2s1	-317.6*
CCCCCN=Cc1c(C)[nH]n(-c2nc3ccccc3s2)c1=O	62.5
N#C/C(=C/c1ccc(N2CCCCCC2)o1)c1ccc(F)cc1	-110.7*
NC(=O)c1cc2ccccc2o/c1=N/NC(=O)c1cccs1	-63.4*
Cc1cccn2c(=O)c3cc(C(=O)NCc4ccco4)c(=N)n(C4CCCCC4)c3nc12	-68.7*
C=CCN1CCN(C(=O)CSc2ccccc2)CC1	-102.7*
C=CCc1cc(/C=C2/NC(=S)NC2=O)cc(OC)c1O	51.9
COC(=O)c1c(NC(=O)c2ccc(C)o2)sc2c1CCCCC2	-184.5*
c1ccc(CCSc2ncnc3nc[nH]c23)cc1	-74.8*
CC(=O)N1CCC(=NNc2nc3ccccc3[nH]2)CC1	-66.4*
Cc1nc2cc(NC(=O)N3CCCCC3)ccc2n1C	-70.9*
O=C(CNC(=O)c1cccs1)N/N=C/c1ccco1	-124.8*
CC1CCOC(c2coc3ccccc3c2=O)O1 (stereo not given)	-113.0*
COc1ccc(-n2nc3cc(C)c(N)cc3n2)cc1Cl	-141.9*
COC(=O)c1c(NC(=O)/C=C/c2ccco2)sc2c1CCC2	-143.2*
COc1ccc(CCCC(=O)N/N=C/c2cccc(OC)c2O)cc1C	74.1
COCCCNC(=O)c1ccc(N2CCCC2)c(NS(=O)(=O)c2ccc(C)cc2)c1	-72.5*
CN(C)CCN(C(=O)c1ccc2c(c1)OCCO2)c1nc2ccc(Cl)cc2s1	-158.6*
CC(C)c1ccc2c(c1)C1Cc3ccccc3C1N2 (stereo not given)	-195.6*
O=C(NCCC1=CCCCC1)c1cnc2n(c1=O)CCS2	-107.6*
SMILES	aSyn 5UTR act
COC(=O)c1sccc1NC(=O)/C=C/c1c(Cl)cccc1Cl	-139.4*
C=CCOc1nc(-c2ccccc2Cl)nc2ccccc12	72.1
CC(C)(C)SCCNC(=O)c1ccccc1	-117.4*
O=C(NCc1cccs1)c1csc2ccccc12	-61.7*
CCc1ccc(Nc2nnc(SCC(=O)Nc3sccc3C(N)=O)s2)cc1	-86.3*
C#CCN1C(=O)S/C(=C\c2ccc(N3CCOCC3)cc2C)C1=O	-149.7*
O=C(NNC1=NCCCCC1)Nc1ccc(Cl)cc1	-67.6*
Cc1cc(/C=C\c2ccccc2)nc2ccccc12	-215.6*
COc1ccc(C(=O)CSc2nccn2C)cc1	-80.3*
CCc1nonc1NC(=O)c1oc2cc(C)c(C)cc2c1C	-126.8*
CCN(CC)c1ccc(/C=N/NC(=O)c2ccoc2C)cc1	-95.4*
O=C(Nc1ccccc1)OCc1ccccn1	-101.7*
CCc1nnc(NC(=O)c2nc(S(=O)(=O)Cc3cccc(C)c3)ncc2Cl)s1	-114.5*
